The record followed here is PubChem BioAssay (Tox21).

“And” between values parts separate entries of the source, which are not always exact repeats. Identical values can stand only once. A number with no mark means an inactive call. Inconclusive results are not listed. The source made the active and inactive calls. Calls come from the whole dose curve; as a rule, active = well fitted curve in the direction sought with a large enough effect in the repeat runs; inconclusive = weak or mixed curves; inactive = no such curve, though single readings can be large; an effect the other way counts as inactive or inconclusive.

Experiment [1] in a line: qHTS RealTime-Glo MT Cell Viability Assay in HepG2 cells - 40 hour (AID 1224870). Note: nearly all actives have a fitted effect of over 50% in size. The method in brief:
(§1)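 Real-time viability: cells seeded at 600 per well together with NanoLuc and cell-permeant prosubstrate, compounds added after 5 h incubation. Luminescence tracked at 0, 8, 16, 24, 32 and 40 h of exposure.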

Experiment [2] in a line: A CellTox Green Cytotoxicity Assay to monitor cytotoxicity in HEK293 cells - 40 hour (AID 1224871). Note: nearly all actives have a fitted effect of over 45% in size. Note: potency is the fitted concentration of half-maximal effect. An outline of the steps:
(§2)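 Fluorescence from a DNA-binding dye excluded by viable cells was measured repeatedly in the same HEK293 wells (600 cells/well) during continuous compound exposure at 37 C. Each assay gives one read point: 0, 8, 16, 24, 32 or 40 h.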

A short description of experiment [3]: qHTS RealTime-Glo MT Cell Viability Assay in HEK293 cells - 16 hour (AID 1224872). Note: top concentration of the series differs between compounds; nearly all actives have a fitted effect of over 50% in size. An outline of the steps:
(§3)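 Quantitative high-throughput screen of the Tox21 10K library in HEK293: cells and RealTime-Glo reagents plated together, compound added at 5 h, luminescence monitored through 40 h at 37 C.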
A general note: Quantitative high-throughput screening tests each substance at several concentrations.

Experiment [4] is described as follows: qHTS RealTime-Glo MT Cell Viability Assay in HepG2 cells - 8 hour (AID 1224873). Note: nearly all actives have a fitted effect of over 55% in size. An outline of the steps: as §1
The nature of experiment [5]: qHTS RealTime-Glo MT Cell Viability Assay in HEK293 cells - 40 hour (AID 1224874). Note: nearly all actives have a fitted effect of over 50% in size. The settings on record: RealTime-Glo luminescence; max response: active compounds read low. An outline of the steps:
(§4)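 Luminescence, which tracks viable cell number through reduction of the prosubstrate to a NanoLuc substrate, was read over continuous 37 C culture. Cells (600/well) were premixed with reagent and rested 5 h before 23 nL of compound in DMSO was pinned.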

Experiment [6] is described as follows: A CellTox Green Cytotoxicity Assay to monitor cytotoxicity in HEK293 cells - 24 hour (AID 1224875). Note: series mostly up to about 77 µM; nearly all actives have a fitted effect of over 45% in size. The method in brief:
as §2

A short description of experiment [7]: A CellTox Green Cytotoxicity Assay to monitor cytotoxicity in HepG2 cells - 16 hour (AID 1224876). Note: nearly all actives have a fitted effect of over 45% in size. An outline of the steps: (§5)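 Real-time cytotoxicity: fluorescence of a cell-impermeant cyanine dye binding DNA of dead HepG2 cells, measured repeatedly (0–40 h) during compound exposure at 37 C. Cells seeded 600/well with reagent, dosed after 5 h.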
Experiment [8] in a line: A CellTox Green Cytotoxicity Assay to monitor cytotoxicity in HepG2 cells - 24 hour (AID 1224878). Note: nearly all actives have a fitted effect of over 45% in size. The method in brief:
as §5

Experiment [9] is described as follows: A CellTox Green Cytotoxicity Assay to monitor cytotoxicity in HepG2 cells - 40 hour (AID 1224879). Note: nearly all actives have a fitted effect of over 40% in size. An outline of the steps:
as §5

Experiment [10] in a line: qHTS RealTime-Glo MT Cell Viability Assay in HEK293 cells - 0 hour (AID 1224880). An outline of the steps: as §4
Experiment [11] in a line: A CellTox Green Cytotoxicity Assay to monitor cytotoxicity in HEK293 cells - 32 hour (AID 1224881). Note: nearly all actives have a fitted effect of over 40% in size. Note: potency is the fitted concentration of half-maximal effect. An outline of the steps:
as §2

Experiment [12] is described as follows: A CellTox Green Cytotoxicity Assay to monitor cytotoxicity in HepG2 cells - 0 hour (AID 1224882). Note: nearly all actives have a fitted effect of over 35% in size. An outline of the steps: as §5
Experiment [13] is described as follows: A CellTox Green Cytotoxicity Assay to monitor cytotoxicity in HepG2 cells - 32 hour (AID 1224883). Note: nearly all actives have a fitted effect of over 50% in size. The method in brief:
as §5

Experiment [14] in a line: A CellTox Green Cytotoxicity Assay to monitor cytotoxicity in HEK293 cells - 8 hour (AID 1224884). Note: nearly all actives have a fitted effect of over 35% in size. An outline of the steps:
as §2

Experiment [15] in a line: qHTS RealTime-Glo MT Cell Viability Assay in HepG2 cells - 16 hour (AID 1224885). Note: nearly all actives have a fitted effect of over 50% in size. An outline of the steps:
(§6)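 Compound treatment began 5 h after plating HepG2 cells (600/well) with NanoLuc luciferase and prosubstrate. Plates stayed at 37 C for 40 h; luminescence was captured at six time points, 0 h through 40 h.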

Experiment [16] in a line: qHTS RealTime-Glo MT Cell Viability Assay in HEK293 cells - 24 hour (AID 1224886). The method in brief: as §3
Experiment [17] is described as follows: qHTS RealTime-Glo MT Cell Viability Assay in HEK293 cells - 8 hour (AID 1224887). An outline of the steps: as §4
The nature of experiment [18]: A CellTox Green Cytotoxicity Assay to monitor cytotoxicity in HEK293 cells - 16 hour (AID 1224888). Note: nearly all actives have a fitted effect of over 35% in size. The method in brief: as §2
Experiment [19] in a line: qHTS RealTime-Glo MT Cell Viability Assay in HepG2 cells - 0 hour (AID 1224889). Note: nearly all actives have a fitted effect of over 50% in size. An outline of the steps:
as §6

Experiment [20] is described as follows: qHTS RealTime-Glo MT Cell Viability Assay in HepG2 cells - 32 hour (AID 1224877). Note: nearly all actives have a fitted effect of over 55% in size. The method in brief: as §6
% is set by controls: 0 for no effect and ±100 for the full control effect.

Consider `CCOP(=O)(OCC)SCCSCC`, for which the Potency entry in experiment [1], in experiment [2], in experiment [3], in experiment [4], in experiment [6] and in experiment [7] was “inactive” in each case. For the same compound, the Potency result in [8], in experiment [9], in [10], in experiment [11], in experiment [12] and in [13] was “inactive” throughout. Moreover, the Potency entry in [14], in [15], in experiment [16], in experiment [17], in experiment [18] and in experiment [19] was “inactive” each time. Moreover, the max response in experiment [5] was 0.908% and 6.69%.
Consider `NCCCNCCCN`, for which the Potency result in experiment [1], in experiment [3], in experiment [4], in experiment [7], in experiment [20] and in experiment [8] was “inactive” in each case. Besides, the Potency entry in experiment [9], in [10], in experiment [12], in experiment [13], in [16] and in experiment [17] was “inactive” each time. Further, the Potency in [2] and in experiment [11] was 62.6 µM (active) throughout. Moreover, the max response in [5] was -7.03%.
Take `CCCCCCCCCCOC(=O)c1ccccc1C(=O)OCCCCCCCCCC`: the Potency entry in experiment [1], in [2], in experiment [3], in experiment [4], in experiment [6] and in experiment [7] was “inactive” in each case. Also, the Potency entry in experiment [20], in experiment [8], in [9], in experiment [10], in experiment [11] and in [12] was “inactive” each time. The Potency result in [15], in [16], in experiment [17], in experiment [18] and in experiment [19] was “inactive” throughout. Also, in experiment [5], the max response is 0.334%.
In the case of `COC1=CC(=O)O[C@@H](CCc2ccccc2)C1`, the Potency result in [1], in [2], in experiment [3], in experiment [4], in experiment [6] and in [7] was “inactive” in each case. The Potency entry in experiment [20], in [8], in experiment [9], in experiment [11], in experiment [12] and in experiment [15] was “inactive” throughout. Besides, the Potency result in [16], in experiment [17], in experiment [18] and in experiment [19] was “inactive” each time. Moreover, the max response in experiment [5] is -25.1%.
For the compound `CC(C)(OO)c1ccccc1`, the Potency result in experiment [1], in experiment [2], in experiment [3], in experiment [4], in experiment [6] and in experiment [7] was “inactive” throughout. For the same compound, the Potency result in experiment [20], in experiment [8], in experiment [9], in [11], in experiment [12] and in experiment [13] was “inactive” in each case. In addition, the Potency entry in experiment [14], in experiment [15], in experiment [16], in experiment [17] and in [18] was “inactive” each time. In addition, the max response in [5] was -0.0681%.
`Nc1nc(N)nc(N)n1`: the Potency entry in experiment [1], in [2], in experiment [3], in experiment [4], in [6] and in [7] was “inactive” each time. The Potency entry in [8], in experiment [9], in experiment [10], in experiment [11], in experiment [12] and in experiment [13] was “inactive” each time. Moreover, the Potency entry in experiment [14], in experiment [16], in experiment [17], in [18] and in [19] was “inactive” in each case. Besides, the max response in [5] was 14.5%.
In the case of `O=C(O)C(F)(F)C(F)(F)C(F)(F)C(F)(F)C(F)(F)C(F)(F)C(F)(F)C(F)(F)C(F)(F)F`, the Potency entry in experiment [1], in experiment [2], in experiment [3], in [4], in [6] and in experiment [7] was “inactive” each time. Moreover, the Potency entry in experiment [8], in [9], in [10], in experiment [11], in experiment [12] and in experiment [13] was “inactive” throughout. Further, the Potency result in experiment [15], in experiment [16], in experiment [17], in experiment [18] and in experiment [19] was “inactive” throughout. Besides, in experiment [5], the max response is 1.42%.
With `Nc1nc(=S)[nH][nH]1`, the Potency entry in experiment [1], in [2], in [3], in experiment [4], in experiment [6] and in experiment [7] was “inactive” throughout. The Potency entry in [8], in [9], in experiment [10], in [11], in experiment [12] and in [13] was “inactive” in each case. In addition, the Potency entry in experiment [14], in experiment [15], in experiment [16], in experiment [17], in experiment [18] and in [19] was “inactive” throughout. Besides, the max response in experiment [5] is 1.62%.
On to `O=C=Nc1ccc(Cl)cc1`, for which the Potency entry in experiment [1], in experiment [2], in experiment [3], in experiment [4], in experiment [6] and in experiment [7] was “inactive” in each case. Further, the Potency entry in [20], in experiment [8], in experiment [10], in experiment [11], in [12] and in experiment [13] was “inactive” throughout. The Potency result in experiment [14], in experiment [16], in experiment [17], in experiment [18] and in [19] was “inactive” each time. Moreover, the max response in [5] was -3%.
